69 sequences from PubChem BioAssay AID1508600 (Functional Genomics Laboratory (NCATS/FGL), 2020) can be followed below.

Among all 53,000 sequences or so, about 3,700 (7%) were called active. Shown is part of a subset that was picked to be rich in actives. Values without a mark were called inactive.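 Rule for the calls: active = gene knockdowns whose robust z-score for IL-1 alpha signal is at least 2 or at most -2, so actives lie on both sides; inactive = the rest.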

This assay in a line: Components of the Cytosolic LPS Sensing Pathway: Gene Identification via Genome-wide siRNA Screen.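 Note: robust z of the log signal after scaling to non-targeting control siRNA wells of the plate.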 As to conditions: RAW264.7 macrophages, IL-1a HTRF, actives lie on both sides, screened at 100 nM (by protocol), cells primed 5 h with Pam3CSK4 first. Put shortly:
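Mouse macrophage line RAW264.7 is transfected with siRNA (100 nM final), grown 48h, primed with TLR ligand Pam3CSK4 5 h and given intracellular LipidA 24 h. IL-1a in supernatant is read by HTRF and viability by luminescence.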
(Time-resolved FRET reads energy transfer from a long-lived donor to a nearby acceptor.)
Turning to GGUUUGUUUUACAAAAUGCTT against Zdhhc5, the z-score was 0.37.

In the case of CGCUGUGCUGAGCUUACUUTT against D17H6S53E, the z-score is -2.36 (active).

As to GGAACACACAGAGGUUUAUTT against Hacd1, the z-score was 1.87.

Turning to GGAAGAAAAGGGAUAUCAGTT against Xirp1, the z-score is 0.253.

Take GGCCAAGACACCCUUGUUUTT against Zfp524: the z-score is -0.376.

GGAGUUAAAACCAUCGUGATT against D16Ertd472e: the z-score was 0.725.

As to GGGAGAUCAUGAUAGCAGCTT against Cox5b, the z-score was -0.828.

Turning to GCCAUACCUUCAACUGUCGTT against Ncoa2, the z-score was -2.42 (active).

For GGAAGCGUGGAAGUCUACGTT against Kcnj16, the z-score was 0.277.

For CGAAACUGGUCUUUAUACUTT against Tigd4, the z-score was -1.27.

For the sequence CGGGUAAUAAGGAUUUGGGTT against Cadm4, the z-score was 2.05 (active).

As to GGCACAUUCAACAACAUUUTT against Zfp592, the z-score was 1.61.

As for GGAAUGAAAGUUCCACUAUTT against Emcn, the z-score was -0.633.

Consider GGUCAUCAGUGAGCUGAAUTT against Rplp2, for which the z-score is 0.125.

As for GCGACUUCGCUAUAUCAAGTT against Samhd1, the z-score is 1.65.

Take GGCGAACAUGCACUUUCACTT against Gramd3: the z-score was -1.28.

Take GGAGAGCAUUCCCAUUGCUTT against Ddx6: the z-score was -2 (active).

For CCAAGUGCUAAACAAGACATT against Spata31, the z-score is 1.06.

As to CAUCUUUCAUCAAAUAACUTT against Krtap31-2, the z-score was 2.49 (active).

Regarding GGACACCUGAUUUUCUUCUTT against Slc41a3, the z-score was -0.364.

In the case of GGCCUCCUAACAAUUCAGCTT against Foxp1, the z-score is 0.0693.

For the sequence GGAUUAAGUGGUCAAAUGATT against Ugt2b36, the z-score is -0.62.

As to GCCUAGCAAUGACUGGGAUTT against Sdhaf2, the z-score is -0.635.

As for GGUGCAAUCAGGUAUUUCATT against Olfr917, the z-score was -2.26 (active).

Consider GGACUCUGAAGAGGAAAAGTT against Pds5b, for which the z-score is -0.266.

As to GCAUCAUGGUCACAAAUGGTT against Ncr1, the z-score was -0.613.

GCCAAAGUAGUUGAACCUUTT against Cibar1: the z-score was -0.48.

Take GGUUGAACAUAAGCACAAUTT against Cdkn2aip: the z-score was -0.42.

For CCUUCUCCAUGUCAGAUCUTT against Col5a2, the z-score is 0.23.

Take GGAUUUGUAAAUUACCUGGTT against Clec4d: the z-score was 0.544.

Regarding CCUAUUCUUAACACCCUUGTT against Tfr2, the z-score was 0.891.

On to GGCAAUUCACUGUGAGUAATT against Mettl21a, for which the z-score was -2.18 (active).

As for GGAGAAGGAUGGAGUGUUUTT against Brms1l, the z-score is 1.8.

As to GGUCAUUCGCUUCGAAAAGTT against C1qb, the z-score was -2.05 (active).

GCAUAAAAAACGAAUAGAGTT against Smc1b: the z-score was -0.432.

With GGUGAAGAAAGCACUGUUUTT against Olfr980, the z-score was 0.0649.

GCAAAUGGUGCAUACGUGATT against Slc35d1: the z-score was 0.211.

In the case of GGUCCAUGGGUAAGAGGAUTT against Vmn1r43, the z-score was 1.2.

Take GGCAAAUGUAGACAUGUAUTT against Defb44-ps: the z-score was -0.0483.

On to GGCUCAGAUUGAUAGGAUATT against Gmfg, for which the z-score is 0.103.

On to GCAAAAUUAUCAGUGAGGATT against Nt5c3b, for which the z-score was -2.54 (active).

Regarding GGGAAAAUAUCUCAUAUCATT against Colec10, the z-score was -0.944.

Take GCAGGUUAAGUAGCUGACATT against Dync1li2: the z-score is -2.37 (active).

Take UUAAGCCGCUUUUGAAGCUTT against Olfr1200: the z-score was 0.812.

As for GGUACCACCAUGCUAUGGUTT against Krtap19-9b, the z-score is 0.646.

In the case of GGAGAGAACUGAUGAAUCCTT against Sdhaf2, the z-score is -0.26.

In the case of GGGAAAAUGGCUUAACCGUTT against Siglecg, the z-score is 0.703.

With GGUGCACUCUGUCAGUUCATT against Col27a1, the z-score is -0.352.

“GGUUCAGUUUUGGCUGGCUTT against Olfr558”: the z-score was 2.04 (active).

For GGUUUUAAAGCAAUGAGCATT against Olfr995, the z-score was -1.2.

With CCUUUGUGUCCUAACGGUGTT against Tubb2b, the z-score was -0.158.

For CCUAGUAAUGUCCAUUGUGTT against Endod1, the z-score was 0.0364.

For GCAGGAAUUCUUGAAUUAUTT against Ly75, the z-score was 2.66 (active).

For the sequence GGAGAAAAACUGAGCAGCCTT against Chst12, the z-score was -1.72.

GCUAUUGCCUUAGAUCCAUTT against Lrp6: the z-score was 0.384.

Regarding GGUCAUUCUCCAAGAACUATT against Ugp2, the z-score was -0.844.

For the sequence GCUAAUCACCAAAGCUGAGTT against Larp7, the z-score is 0.546.

In the case of GGAAGAAGUAGACCUGUCUTT against Aar2, the z-score is -2.36 (active).

As for UCAACAGGGCUGAUAUCCCTT against Acsl5, the z-score is -1.61.

As to GGUGGUGUGUGAUGAGAAUTT against Pabpc6, the z-score was 0.649.

Regarding AUACGAUUUUUGUACUGCUTT against Defa4, the z-score was 0.305.

Take GGAGAUGUAACCAUAGGCCTT against Dctn6: the z-score is 2.07 (active).

For the sequence GCAACGAGCAAAAAGCAUGTT against Htr2a, the z-score was -0.794.

In the case of CGGGAAUCCUAUCUAUCAATT against Smox, the z-score was 0.762.

In the case of CCAAGGGAAGAUUCAAAUUTT against Abcc8, the z-score was 2.29 (active).

With GGCCAUUUAUCCAUGGUUGTT against Zdhhc17, the z-score was 0.954.

Regarding GCCGGUGACUUUCUAAUUUTT against Yrdc, the z-score is -1.32.

Consider GCUAUAACCUCACCGAGAATT against Tedc2, for which the z-score is 2.09 (active).

On to GCUCUGCAUGACCUUACCUTT against Ugt2b1, for which the z-score is 0.245.
